Measurements taken from PubChem BioAssay AID1159580 (chemical genetic matrix, 2015).
Out of some 5,500 compounds screened, about 2,000 (36%) were called active. Roughly 18% stayed inconclusive and do not appear here. Rule as the data show it: active = normalized growth mostly below about 0.91 (no sharp cut-off); inconclusive = no clear call, values can overlap the other calls; inactive = mostly above about 0.92. The list shows a part of the results.

Experiment: chemical genetic growth profiling, strain panel (AID 1159580);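 also: tested at 20 µM; growth read once vehicle control cultures reached saturation at 30 °C; 1 = growth at the plate median or of vehicle wells; lower values mean less growth of the strain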
Settings: growth OD

Measured: normalized growth

CC1CC[C@@]2(OC1)O[C@H]1CC3C4CC[C@@H]5C[C@@H](O)CC[C@]5(C)C4CC[C@]3(C)[C@H]1[C@@H]2C (some centres not stated)
active: S. cerevisiae deletion strains, locus YKR091W, strain srl3, active compounds read low 1.11 [resistant] | S. cerevisiae deletion strains, locus YLL001W, strain dnm1, active compounds read low 1.18 [resistant] | S. cerevisiae deletion strains, locus YLR357W, strain rsc2, active compounds read low 1.45 [resistant]
inactive: S. cerevisiae deletion strains, locus YJR066W, strain TOR1, active compounds read low 0.937 | S. cerevisiae deletion strains, locus YJR075W, strain HOC1, active compounds read low 1.03 | S. cerevisiae deletion strains, locus YKL009W, strain mrt4, active compounds read low 0.988 | S. cerevisiae deletion strains, locus YKL068W, active compounds read low 0.985 | S. cerevisiae deletion strains, locus YKL085W, strain MDH1 (second series), active compounds read low 0.969 | S. cerevisiae deletion strains, locus YKL085W, strain MDH1, active compounds read low 0.969 | S. cerevisiae deletion strains, locus YKL160W, strain elf1, active compounds read low 1.02 | S. cerevisiae deletion strains, locus YKL190W, strain CNB1, active compounds read low 1.03 | S. cerevisiae deletion strains, locus YKR001C, strain vps1, active compounds read low 1.01 | S. cerevisiae deletion strains, locus YKR026C, strain gcn3, active compounds read low 1.03 | S. cerevisiae deletion strains, locus YLL026W, active compounds read low 1.02 | S. cerevisiae deletion strains, locus YLL041C, strain sdh2, active compounds read low 1.02 | S. cerevisiae deletion strains, locus YLR027C, strain aat2, active compounds read low 1.05 | S. cerevisiae deletion strains, locus YLR039C, strain RIC1, active compounds read low 1.09 | S. cerevisiae deletion strains, locus YLR058C, strain SHM2, active compounds read low 1.04 | S. cerevisiae deletion strains, locus YLR102C, strain apc9, active compounds read low 1.01 | S. cerevisiae deletion strains, locus YLR113W, strain HOG1, active compounds read low 0.996 | S. cerevisiae deletion strains, locus YLR221C, strain rsa3, active compounds read low 1.03 | S. cerevisiae deletion strains, locus YLR258W, strain gsy2, active compounds read low 1.03 | S. cerevisiae deletion strains, locus YLR262C, strain YPT6 (second series), active compounds read low 0.987 | S. cerevisiae deletion strains, locus YLR268W, strain sec22, active compounds read low 1.02 | S. cerevisiae deletion strains, locus YLR320W, strain mms22, active compounds read low 1.04 | S. cerevisiae deletion strains, locus YLR330W, strain CHS5, active compounds read low 1.02 | S. cerevisiae deletion strains, locus YLR342W, strain FKS1 (second series), active compounds read low 1.03 | S. cerevisiae deletion strains, locus YLR342W, strain FKS1, active compounds read low 1.03 | S. cerevisiae deletion strains, locus YLR370C, strain arc18, active compounds read low 1.02 | S. cerevisiae deletion strains, locus YLR371W, strain rom2, active compounds read low 1.01 | S. cerevisiae deletion strains, locus YLR384C, strain iki3, active compounds read low 1.01 | S. cerevisiae deletion strains, locus YLR418C, strain cdc73, active compounds read low 1.04 | S. cerevisiae deletion strains, locus YML016C, strain PPZ1, active compounds read low 1.02 | S. cerevisiae deletion strains, locus YML032C, strain rad52, active compounds read low 1.01 | S. cerevisiae deletion strains, locus YML120C, strain ndi1, active compounds read low 1.04 | S. cerevisiae deletion strains, locus YML124C, strain tub3, active compounds read low 0.998 | S. cerevisiae deletion strains, locus YMR058W, strain fet3, active compounds read low 1.02 | S. cerevisiae deletion strains, locus YMR078C, strain ctf18, active compounds read low 0.998 | S. cerevisiae deletion strains, locus YMR125W, strain sto1, active compounds read low 1.04 | S. cerevisiae deletion strains, locus YMR129W, active compounds read low 1.01 | S. cerevisiae deletion strains, locus YMR205C, strain PFK2, active compounds read low 1.02 | S. cerevisiae deletion strains, locus YMR223W, strain ubp8, active compounds read low 1 | S. cerevisiae deletion strains, locus YMR231W, strain pep5, active compounds read low 1.02 | S. cerevisiae deletion strains, locus YMR307W, strain GAS1, active compounds read low 1.21 | S. cerevisiae deletion strains, locus YNL067W, strain RPL9B, active compounds read low 1.03 | S. cerevisiae deletion strains, locus YNL071W, strain lat1, active compounds read low 1.04 | S. cerevisiae deletion strains, locus YNL183C, strain NPR1, active compounds read low 0.941 | S. cerevisiae deletion strains, locus YNL209W, strain ssb2, active compounds read low 1.01 | S. cerevisiae deletion strains, locus YNL233W, strain BNI4, active compounds read low 1.07 | S. cerevisiae deletion strains, locus YNL248C, strain rpa49, active compounds read low 1.02 | S. cerevisiae deletion strains, locus YNL250W, strain rad50, active compounds read low 1.05 | S. cerevisiae deletion strains, locus YNL271C, strain bni1, active compounds read low 1 | S. cerevisiae deletion strains, locus YNL298W, strain CLA4, active compounds read low 1.05 | S. cerevisiae deletion strains, locus YNL307C, strain MCK1, active compounds read low 1 | S. cerevisiae deletion strains, locus YNL322C, strain KRE1 (second series), active compounds read low 1.05 | S. cerevisiae deletion strains, locus YNL322C, strain KRE1, active compounds read low 1.02 | S. cerevisiae deletion strains, locus YNR049C, strain mso1, active compounds read low 1.02 | S. cerevisiae deletion strains, locus YNR052C, strain pop2, active compounds read low 0.995 | S. cerevisiae deletion strains, locus YOL012C, strain htz1 1.12 | S. cerevisiae deletion strains, locus YOL147C, strain pex11, active compounds read low 1.03 | S. cerevisiae deletion strains, locus YOR001W, strain rrp6, active compounds read low 1.05 | S. cerevisiae deletion strains, locus YOR061W, strain CKA2, active compounds read low 1.02 | S. cerevisiae deletion strains, locus YOR069W, strain VPS5, active compounds read low 1.02 | S. cerevisiae deletion strains, locus YOR070C, strain gyp1, active compounds read low 1.01 | S. cerevisiae deletion strains, locus YOR080W, strain dia2, active compounds read low 1.02 | S. cerevisiae deletion strains, locus YOR083W, strain WHI5, active compounds read low 1.02 | S. cerevisiae deletion strains, locus YOR106W, strain vam3, active compounds read low 1.04 | S. cerevisiae deletion strains, locus YOR136W, strain idh2, active compounds read low 1.01 | S. cerevisiae deletion strains, locus YOR144C, strain elg1, active compounds read low 1 | S. cerevisiae deletion strains, locus YOR184W, strain ser1, active compounds read low 1 | S. cerevisiae deletion strains, locus YOR231W, strain MKK1, active compounds read low 0.99 | S. cerevisiae deletion strains, locus YOR265W, strain rbl2, active compounds read low 1.01 | S. cerevisiae deletion strains, locus YOR270C, strain vph1, active compounds read low 1.14 | S. cerevisiae deletion strains, locus YOR290C, strain snf2, active compounds read low 1.1 | S. cerevisiae deletion strains, locus YOR316C, strain cot1, active compounds read low 0.992 | S. cerevisiae deletion strains, locus YPL051W, strain arl3, active compounds read low 1.02 | S. cerevisiae deletion strains, locus YPL078C, strain atp4, active compounds read low 1.05 | S. cerevisiae deletion strains, locus YPL106C, strain sse1, active compounds read low 1.02 | S. cerevisiae deletion strains, locus YPL240C, strain hsp82, active compounds read low 1.02 | S. cerevisiae deletion strains, locus YPL241C, strain CIN2, active compounds read low 1.03 | S. cerevisiae deletion strains, locus YPL256C, strain CLN2, active compounds read low 0.984 | S. cerevisiae deletion strains, locus YPR119W, strain clb2, active compounds read low 1.01 | S. cerevisiae deletion strains, locus YPR141C, strain kar3, active compounds read low 1 | S. cerevisiae deletion strains, locus YPR163C, strain tif3, active compounds read low 1.01 | S. cerevisiae deletion strains, locus YPR167C, strain met16, active compounds read low 1.02 | S. cerevisiae deletion strains, strain wtn01, active compounds read low 1.01 | S. cerevisiae strains, strain wild type, active compounds read low 1.05
